Screening data as filed in PubChem.
Shown are actives, neighbours in structure and some others; about 21% of the full set was active somewhere.
DRD3 antagonist = qHTS of D3 Dopamine Receptor Antagonist: qHTS. AID 652054, 2013. 360,000 tested, 2.5% active. D(3) dopamine receptor (Homo sapiens), P35462. D3R cells, DiscoveRx beta-arrestin luminescence, antagonist mode; active compounds read low. max response, negative = inhibition, %; in the data active means max response below about -50%; inconclusive means no clear call, values can overlap the other calls; further: on the % scale 0 is the no-effect control and ±100 the full control effect
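Cells plated overnight at 1500 cells/well, then exposed to library compounds with dopamine controls for 90 minutes at 37 degrees C. DiscoveRx reagent added for 30–60 minutes at room temperature; luminescence read, quantitative HTS format.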
ClpP mod = qHTS Assay for Activators of ClpP. 340,000 tested, 1.9% active. ATP-dependent Clp protease proteolytic subunit (Bacillus subtilis (strain 168)), P80244. Potency, µM (doses to about 57.5 µM), for inactives: at the highest dose activity change, negative = active. purified B. subtilis ClpP, FRET peptide cleavage, 20 min; active means well fitted falling curve with a large enough effect; inconclusive means small, poorly fitted or top-dose-only effect; inactive means no such curve, though single readings can be large or run the other way; further: potency means the concentration at half of the fitted maximal effect; the source files actives as falling curves though it sought activators and does not explain the sign; nearly all actives have a fitted effect of over 65% in size
Target sequence (P80244 whole entry, looked up): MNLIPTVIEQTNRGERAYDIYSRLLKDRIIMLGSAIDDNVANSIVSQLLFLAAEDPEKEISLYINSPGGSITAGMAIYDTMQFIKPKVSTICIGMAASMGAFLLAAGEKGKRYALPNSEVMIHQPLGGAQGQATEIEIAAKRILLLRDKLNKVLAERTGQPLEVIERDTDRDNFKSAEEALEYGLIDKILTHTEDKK
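FRET quenching reversal measured ClpP activation: 10 microg/mL B. subtilis ClpP at pH 8 with the FRET-FV decapeptide, read at 430 nm after 320 nm excitation. The 20-min minus 0-min signal was scaled between DMSO/no-enzyme wells and ADEP (5.8 microM final).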
IL-1B inflam inh = qHTS for Inhibitors of Inflammasome Signaling: IL-1-beta AlphaLISA Primary Screen. THP-1 LPS/ATP IL-1B secretion, AlphaLISA, 16 h; active compounds read low. activity change, % at 57.5 µM. 360,000 tested, 4.7% active. AID 743279, 2014; in the data active means activity change below about -50%; inconclusive means mostly about -30% to -49%; further: on the % scale 0 is the no-effect control and ±100 the full control effect
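THP-1 cells pretreated 1 hr with compounds (up to 57.5 uM final), then stimulated with LPS (250 ng/mL final) plus ATP (1.25 mM final); secreted IL-1B measured by AlphaLISA after 16 hr, decreased signal indicating inhibition.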
DT40 TDP1 no CPT = qHTS for Inhibitors of human tyrosyl-DNA phosphodiesterase 1 (TDP1): qHTS in cells in absence of CPT | Potency, µM (titrated, usually from 46.2 µM), for the others: at the top dose activity change, negative = growth inhibition, usual class: inhibitors | DT40 Tdp1-/- hTDP1 cells, no CPT, ATP luminescence, 48 h | AID 686978, 2013 | 420,000 tested, 15% active; further: potency means the concentration at half of the fitted maximal effect; on the % scale 0 is the no-effect control and ±100 the full control effect; nearly all actives have a fitted effect of over 55% in size
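Readout: luminescence from CellTiter-Glo after 30 min in the dark at RT. Cells: DT40 Tdp1-/- with stable hTDP1, 400/well. Exposure: compounds alone, ≥48 hr, 37 °C.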
DRD3 agonist = qHTS of D3 Dopamine Receptor Agonist: qHTS. max activation, %. D3R DiscoveRx beta-arrestin cells, luminescence, 90 min. 410,000 tested, 0.58% active. D(3) dopamine receptor (Homo sapiens), P35462; in the data active means max activation above about 30%; further: 0% is about no effect
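Agonist-mode cell screen: cells plated at 1500/well and incubated overnight at 37 °C, then exposed to library compounds for 90 min at 37 °C. Detection reagent was added for 30–60 min at room temperature, and luminescence was read.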
TDP1 cell CPT = qHTS for Inhibitors of human tyrosyl-DNA phosphodiesterase 1 (TDP1): qHTS in cells in presence of CPT; chicken DT40 Tdp1-/-;hTDP1 cells + 20 nM CPT, ATP luminescence, 48 h; Potency, µM (series often up to 46.2 µM), for inactives: top-dose activity change, negative = growth inhibition, usual class: inhibitors; 420,000 tested, 12% active; further: potency means the concentration at half of the fitted maximal effect; on the % scale 0 is the no-effect control and ±100 the full control effect; nearly all actives have a fitted effect of over 55% in size
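Cell growth measured by CellTiter-Glo luminescence after a minimum 48 h, 37 C compound exposure with 20 nM CPT in Tdp1-knockout DT40 cells stably expressing hTDP1, seeded 400/well; qHTS titration format.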
Numbers without * were called inactive; ? = inconclusive; . = no result given; ! = a repeat was not active. Unless noted, the call rests on the fitted dose curve; in most records, active means well fitted inhibition curve with a large enough effect; inconclusive means small, poorly fitted or top-dose-only effect; inactive means flat fitted curve, though single readings scatter.

SMILES	DRD3 antagonist	ClpP mod	IL-1B inflam inh	DT40 TDP1 no CPT	DRD3 agonist	TDP1 cell CPT
O=C1[C@@H]2Cc3c([nH]c4ccccc34)C(c3cccc(Br)c3)N2C(=O)CN1C1CCN(Cc2ccccc2)CC1 (some centres undefined)	-18.7	-3.4%	-64.1*	20.6µM*	-26.5	?
O=C(NCc1ccccn1)C(=O)NCC1OCCN1S(=O)(=O)c1ccc([N+](=O)[O-])cc1 (centres undefined)	-16.8	-1.7%	0.0	-7.0%	-11.2	-25.9%
O=C(O)CCCC(=O)Nc1cccc(-c2nc3ccccc3[nH]2)c1	0.4	25.1µM*	0.8	-6.4%	-12.6	-6.9%
O=C(N/N=C/c1c(F)cccc1Cl)c1cc(C2CC2)[nH]n1	-19.4	0.8%	-12.0	?	-6.7	16.2%
Cc1nc(NCC(=O)c2c[nH]c3ccccc23)sc1C	.	-16.0%	.	?	.	6.31µM*
COc1ccc(C(=O)N2CCC[C@@]3(CCN(Cc4cc(C(F)(F)F)cc(C(F)(F)F)c4)C3)C2)cc1	.	.	.	?	.	-9.5%
O=C(Nc1cc2c3c(c1)CC(=O)N3CCC2)C1CCCCC1	19.7	-6.1%	-1.9	1.9%	-1.0	9.0%
CCN1CCN(S(=O)(=O)c2ccc(Cl)c(C(=O)N(C)Cc3cccc(Cl)c3Cl)c2)CC1	-8.4	1.3%	-69.0*	20.6µM*	-4.5	16.4µM*
CC(C)CC1C(=O)N(Cc2cn(CCC3OCCO3)nn2)CCS(=O)(=O)N1Cc1ccc(-c2ccccc2)cc1 (centres undefined)	30.6	1.0%	-8.8	20.6µM*	1.9	18.4µM*
COc1ccc(C(=O)N/C(=C/c2cccnc2)C(=O)Nc2cccc(C(C)=O)c2)cc1OC	14.0	?	14.1	-12.2%	2.4	-4.3%
CCCc1nn2c(=O)cc(COC(=O)c3ccccc3NC(=O)COc3ccccc3)nc2s1	.	-0.8%	.	-19.9%	-13.5	?
COC(=O)c1ccc(NC(=O)CN(c2ccc3c(c2)OCO3)S(C)(=O)=O)cc1	-9.3	0.9%	-5.3	2.6%	2.0	4.2%
C=CCNC(=S)N/N=C(\C)c1cccc(OC)c1	-21.0	?	-77.2*	2.06µM*	-16.6	1.16µM*
CCc1ccc(/C=C/C(=O)c2c(C)cc(C)[nH]c2=O)cc1	0.0	-0.4%	-120.0*	16.4µM*	-0.5	16.4µM*
Cc1ccc(C)c(N2CCN(C(=O)c3ccc4c(=O)n5c(nc4c3)CCCCC5)CC2)c1	?	-0.4%	?	16.4µM*	-10.7	16.4µM*
NS(=O)(=O)c1cccc(NC(=O)c2ccc(S(=O)(=O)N3CCCCCC3)cc2)c1	8.9	2.2%	-11.8	?	-1.3	-28.0%
CCOC(=O)C1=C(COC(=O)CCOc2cc(C)ccc2C)NC(=O)NC1C (centres undefined)	7.5	0.4%	4.8	-24.3%	-0.6	-4.0%
Cc1ccc(C(=O)N/N=C/c2ccc(-c3ccc(Br)cc3[N+](=O)[O-])o2)o1	?	-2.4%	-85.1*	?	-7.1	?
CC1CCc2nc(NC(=O)CN3CCN(c4ccccc4)CC3)sc2C1 (centres undefined)	10.9	4.4%	12.5	20.6µM*	-8.9	?
Cc1ccc(-c2csc3ncnc(Sc4nnnn4C4CC4)c23)cc1	.	-3.6%	.	11.2µM*	.	10µM*
